This note sets out measurements from PubChem BioAssay (NCATS).

Experiment [1] concerns the target Cytochrome P450 1A2 (Homo sapiens) (UniProt P05177). Description: p450-cyp1a2 (AID 410; calls by dose curve; further: potency means the concentration at half of the fitted maximal effect). The essentials:
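Read-out is luminescence from luciferin produced by CYP1A2 demethylation of Luciferin-ME (100uM, at Km). Detection reagent stopped the 60 min NADPH-dependent reaction; signals were normalized to 57 uM furafylline.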

Experiment [2] addresses Glucocorticoid receptor (Homo sapiens) (UniProt P04150). Description: GR-GFP Redistribution (AID 450;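 active means compounds whose dose series gives a full or clear partial fitted curve of increased nuclear translocation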; further: potency means the concentration at half of the fitted maximal effect).
For experiment [3] the target is unchanged. The experiment is described as follows: GR-EFC Redistribution (AID 451; calls by dose curve; further: potency means the concentration at half of the fitted maximal effect). The conditions noted are these: CHO-K1 GR-EFC translocation, beta-gal luminescence, 2 h. Put shortly:
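CHO-K1 cells stably expressing nuclear-localized β-gal enzyme acceptor and GR fused C-terminally to the enzyme donor fragment; ligand-driven nuclear translocation restores β-gal by complementation. Compounds titrated up to 46 uM final, 2 h at 37 °C; luminescence read.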

Experiment [4] has as its target Cytochrome P450 2D6 (Homo sapiens) (UniProt P10635). Description: qHTS Assay for Inhibitors and Substrates of Cytochrome P450 2D6 (AID 891). Further: nearly all actives have a fitted effect of over 60% in size. Further: potency means the concentration at half of the fitted maximal effect. The essentials: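 Luminescent read-out of luciferin formed by 5 nM human CYP2D6 demethylating 30 uM Luciferin-ME EGE (Km level) over 60 min at room temperature after NADPH regeneration addition. Data normalized to full inhibition by 1.43 uM quinidine.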

Experiment [5] deals with Cytochrome P450 2C19 (Homo sapiens) (UniProt P33261). The experiment is described as follows: qHTS Assay for Inhibitors and Substrates of Cytochrome P450 2C19 (AID 899). Further: nearly all actives have a fitted effect of over 60% in size. Further: potency means the concentration at half of the fitted maximal effect. The essentials: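 NADPH-dependent conversion of Luciferin-H EGE (10uM, at KM) by 5nM enzyme in 50mM KPO4, 60 min at 37C following 10 min compound preincubation. Stopped with luciferin detection buffer; luminescence read after 20 min.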
Sequence of Cytochrome P450 2C19 (Homo sapiens) (P33261 whole entry, looked up): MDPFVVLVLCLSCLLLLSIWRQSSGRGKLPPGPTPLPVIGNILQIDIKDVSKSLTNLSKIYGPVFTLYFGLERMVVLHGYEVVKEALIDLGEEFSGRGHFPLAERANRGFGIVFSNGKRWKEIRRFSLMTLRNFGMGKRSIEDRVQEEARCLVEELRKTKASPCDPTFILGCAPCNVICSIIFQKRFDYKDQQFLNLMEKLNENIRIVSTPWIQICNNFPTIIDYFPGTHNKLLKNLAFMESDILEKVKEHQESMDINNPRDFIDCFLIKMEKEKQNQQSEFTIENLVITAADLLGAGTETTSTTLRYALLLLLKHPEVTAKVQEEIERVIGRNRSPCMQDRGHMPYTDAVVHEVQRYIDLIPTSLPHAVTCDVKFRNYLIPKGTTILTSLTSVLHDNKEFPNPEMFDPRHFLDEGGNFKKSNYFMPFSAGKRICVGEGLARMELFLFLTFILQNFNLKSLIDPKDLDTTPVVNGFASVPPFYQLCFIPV
(In general: In qHTS, concentration-response curves come from the screen itself.)

For experiment [6], the target named is Mitogen-activated protein kinase 10 (Mus musculus) (UniProt Q61831). The experiment is described as follows: JNK3 AlphaScreen Assay (AID 530; active means well fitted curve in either direction with a large enough effect, not every such curve was filed as active;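 further: kinase came from lysate of stimulated human HepG2 cells; signal reports phosphorylation of biotinylated GST-cJun 1-79 at Ser73 with 10 µM ATP; series mostly up to about 57 µM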). Put shortly:
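Biotinylated GST-cJun(1-79) served as substrate for JNK3 in HepG2 lysates stimulated with IL-1beta and TNF-alpha. ATP was 10 uM final, pH 7.6. Ser73 phosphorylation was quantified by AlphaScreen (680 nm excitation).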
(In general: In Alpha technology, singlet oxygen from a donor bead excites a nearby acceptor bead.)

In experiment [7] the target is Cytochrome P450 2C9 (Homo sapiens) (UniProt P11712). The experiment is described as follows: qHTS Assay for Inhibitors and Substrates of Cytochrome P450 2C9 (AID 883). Further: nearly all actives have a fitted effect of over 60% in size. Further: potency means the concentration at half of the fitted maximal effect. Put shortly:
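A luminogenic readout tracked human CYP2C9 (10nM) converting deoxyluciferin (100uM, at KM) in 25mM KPO4 during 60 min at 37C with regenerated NADPH. Values normalized to 57uM sulphaphenazole as complete inhibition.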

Experiment [8] addresses 3',5'-cyclic-AMP phosphodiesterase 4B (Homo sapiens) (UniProt Q07343). The experiment is described as follows: qHTS Assay for Inhibitors of PDE-IV (AID 607; active means well fitted activation curve with a large enough effect in the main read-out, with a control signal flat, not every such curve was filed as active). The essentials: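 Cell-based read-out of cAMP via a modified cyclic nucleotide-gated channel and membrane potential dye (535/590 nm) in HEK293 cells expressing PDE4 endogenously. Compounds tested up to 22.9 uM final; 100 uM RO 20-1724 reference.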

Experiment [9] concerns the target Cytochrome P450 3A4 (Homo sapiens) (UniProt P08684). The experiment is described as follows: qHTS Assay for Inhibitors and Substrates of Cytochrome P450 3A4 (AID 884). Further: potency means the concentration at half of the fitted maximal effect; nearly all actives have a fitted effect of over 50% in size. Put shortly:
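Luminescent readout of luciferin produced by CYP3A4 (20 nM) dealkylation of Luciferin-PPXE, 25 uM (its KM). NADPH-driven reaction ran 60 min at RT after 10 min compound preincubation; data scaled to 57 uM ketoconazole as 100% inhibition.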

For experiment [10] the target is unchanged. Description: qHTS Assay for Activators of Cytochrome P450 3A4 (AID 885). Further: nearly all actives have a fitted effect of over 65% in size. Put shortly: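 Luminescent readout of luciferin formed from 25 uM Luciferin-PPXE (KM level) by 20 nM CYP3A4 in 200 mM KPO4, with 60 min NADPH-driven reaction at room temperature after 10 min compound exposure. Ketoconazole (57 uM) defined 100% inhibition.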
The target of experiment [11] is DNA dC->dU-editing enzyme APOBEC-3G (Homo sapiens) (UniProt Q9HC16). Description: qHTS for inhibitors of Vif-A3G interactions: Validation (AID 588379). The essentials:
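Yellow fluorescence (Ex 488, Em 500-530) of Vif-coexpressing HeLa A3G-eYFP cells, scanned by Acumen cytometer, reports blocked A3G degradation. Cells plated at 700/well overnight at 37 deg C before compound addition, then a further overnight compound incubation at 37 deg C.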

Unmarked numbers belong to inactive results. Results filed as inconclusive are left out. Active and inactive are the calls of the source. Unless noted, the call rests on the fitted dose curve; in most records, active means well fitted curve in the direction sought with a large enough effect; inconclusive means small, poorly fitted or top-dose-only effect, or another doubt; inactive means no such curve, though single readings can be large; an effect the other way counts as inactive or inconclusive.

Sequence of Glucocorticoid receptor (Homo sapiens) (P04150 whole entry, looked up): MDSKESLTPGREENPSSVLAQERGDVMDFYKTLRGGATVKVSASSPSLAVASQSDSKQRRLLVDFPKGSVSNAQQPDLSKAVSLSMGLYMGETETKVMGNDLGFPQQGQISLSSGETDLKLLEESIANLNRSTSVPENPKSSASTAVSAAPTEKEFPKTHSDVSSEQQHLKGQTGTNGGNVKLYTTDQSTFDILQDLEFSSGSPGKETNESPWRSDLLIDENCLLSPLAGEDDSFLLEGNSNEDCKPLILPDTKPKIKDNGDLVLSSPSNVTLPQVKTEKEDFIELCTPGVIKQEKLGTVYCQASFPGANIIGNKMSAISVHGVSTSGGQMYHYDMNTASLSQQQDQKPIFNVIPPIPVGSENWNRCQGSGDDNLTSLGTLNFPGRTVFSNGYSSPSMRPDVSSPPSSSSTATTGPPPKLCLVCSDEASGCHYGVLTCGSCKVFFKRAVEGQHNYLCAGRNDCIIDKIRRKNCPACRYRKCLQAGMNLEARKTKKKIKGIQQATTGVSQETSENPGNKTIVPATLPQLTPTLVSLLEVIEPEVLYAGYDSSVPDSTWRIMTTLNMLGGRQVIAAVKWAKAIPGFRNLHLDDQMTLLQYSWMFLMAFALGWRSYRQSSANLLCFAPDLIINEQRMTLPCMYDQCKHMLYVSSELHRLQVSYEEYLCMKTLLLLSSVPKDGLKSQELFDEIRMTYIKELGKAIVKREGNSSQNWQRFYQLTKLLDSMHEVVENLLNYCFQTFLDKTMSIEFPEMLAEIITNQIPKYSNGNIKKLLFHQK
Sequence of DNA dC->dU-editing enzyme APOBEC-3G (Homo sapiens) (Q9HC16 whole entry, looked up): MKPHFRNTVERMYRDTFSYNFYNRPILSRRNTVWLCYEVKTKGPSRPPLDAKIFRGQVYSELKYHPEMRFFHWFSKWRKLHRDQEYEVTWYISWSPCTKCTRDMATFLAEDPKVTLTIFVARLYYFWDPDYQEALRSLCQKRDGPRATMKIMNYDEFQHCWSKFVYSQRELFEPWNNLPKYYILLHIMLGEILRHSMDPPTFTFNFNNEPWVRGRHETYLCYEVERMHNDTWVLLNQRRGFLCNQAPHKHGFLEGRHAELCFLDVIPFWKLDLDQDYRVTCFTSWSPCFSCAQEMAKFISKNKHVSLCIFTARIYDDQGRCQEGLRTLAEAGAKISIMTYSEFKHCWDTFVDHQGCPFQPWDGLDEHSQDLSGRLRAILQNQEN
Sequence of 3',5'-cyclic-AMP phosphodiesterase 4B (Homo sapiens) (Q07343 whole entry, looked up): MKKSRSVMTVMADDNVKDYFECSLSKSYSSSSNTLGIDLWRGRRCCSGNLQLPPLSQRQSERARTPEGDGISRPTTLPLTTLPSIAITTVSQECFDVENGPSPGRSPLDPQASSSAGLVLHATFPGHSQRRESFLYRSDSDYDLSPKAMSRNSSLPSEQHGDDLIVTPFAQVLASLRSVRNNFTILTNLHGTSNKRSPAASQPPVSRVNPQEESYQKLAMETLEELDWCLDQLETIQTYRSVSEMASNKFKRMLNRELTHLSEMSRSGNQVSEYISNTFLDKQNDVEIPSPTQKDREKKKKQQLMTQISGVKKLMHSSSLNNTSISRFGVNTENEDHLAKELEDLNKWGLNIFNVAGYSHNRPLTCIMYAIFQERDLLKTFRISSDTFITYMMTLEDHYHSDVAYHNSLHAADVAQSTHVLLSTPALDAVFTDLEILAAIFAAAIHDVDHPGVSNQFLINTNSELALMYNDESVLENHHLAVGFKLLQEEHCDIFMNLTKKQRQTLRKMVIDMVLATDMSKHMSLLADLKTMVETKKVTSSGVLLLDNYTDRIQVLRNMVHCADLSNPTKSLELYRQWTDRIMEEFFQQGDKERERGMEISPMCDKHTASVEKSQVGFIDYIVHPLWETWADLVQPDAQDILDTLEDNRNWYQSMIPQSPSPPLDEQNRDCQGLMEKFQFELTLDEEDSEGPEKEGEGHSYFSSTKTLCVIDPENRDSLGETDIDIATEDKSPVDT
Sequence of Cytochrome P450 2C9 (Homo sapiens) (P11712 whole entry, looked up): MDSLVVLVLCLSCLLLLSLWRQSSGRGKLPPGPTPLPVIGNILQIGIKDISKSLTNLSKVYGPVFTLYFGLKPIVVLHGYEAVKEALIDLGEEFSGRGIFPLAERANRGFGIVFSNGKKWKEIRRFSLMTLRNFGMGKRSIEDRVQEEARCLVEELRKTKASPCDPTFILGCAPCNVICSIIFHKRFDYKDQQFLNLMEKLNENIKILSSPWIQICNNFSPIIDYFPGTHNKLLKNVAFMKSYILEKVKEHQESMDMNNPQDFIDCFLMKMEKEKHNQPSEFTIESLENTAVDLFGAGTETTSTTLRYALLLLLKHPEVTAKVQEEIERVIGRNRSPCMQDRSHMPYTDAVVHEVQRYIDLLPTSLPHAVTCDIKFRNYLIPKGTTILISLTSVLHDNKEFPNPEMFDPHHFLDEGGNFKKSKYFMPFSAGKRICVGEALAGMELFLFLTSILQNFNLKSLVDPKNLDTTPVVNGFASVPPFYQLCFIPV
Sequence of Cytochrome P450 3A4 (Homo sapiens) (P08684 whole entry, looked up): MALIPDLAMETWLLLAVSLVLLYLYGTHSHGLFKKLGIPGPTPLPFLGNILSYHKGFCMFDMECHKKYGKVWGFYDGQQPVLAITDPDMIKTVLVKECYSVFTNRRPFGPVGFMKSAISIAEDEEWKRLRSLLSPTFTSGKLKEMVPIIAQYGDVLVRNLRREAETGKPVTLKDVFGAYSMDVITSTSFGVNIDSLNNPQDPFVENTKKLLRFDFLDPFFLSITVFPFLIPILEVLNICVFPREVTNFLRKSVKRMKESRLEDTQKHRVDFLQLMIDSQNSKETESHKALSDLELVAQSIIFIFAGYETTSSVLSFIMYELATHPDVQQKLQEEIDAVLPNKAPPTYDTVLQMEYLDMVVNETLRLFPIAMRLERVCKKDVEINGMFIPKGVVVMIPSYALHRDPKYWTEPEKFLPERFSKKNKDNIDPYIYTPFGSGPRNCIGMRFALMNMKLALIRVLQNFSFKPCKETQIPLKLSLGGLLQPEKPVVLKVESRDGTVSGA
Sequence of Cytochrome P450 2D6 (Homo sapiens) (P10635 whole entry, looked up): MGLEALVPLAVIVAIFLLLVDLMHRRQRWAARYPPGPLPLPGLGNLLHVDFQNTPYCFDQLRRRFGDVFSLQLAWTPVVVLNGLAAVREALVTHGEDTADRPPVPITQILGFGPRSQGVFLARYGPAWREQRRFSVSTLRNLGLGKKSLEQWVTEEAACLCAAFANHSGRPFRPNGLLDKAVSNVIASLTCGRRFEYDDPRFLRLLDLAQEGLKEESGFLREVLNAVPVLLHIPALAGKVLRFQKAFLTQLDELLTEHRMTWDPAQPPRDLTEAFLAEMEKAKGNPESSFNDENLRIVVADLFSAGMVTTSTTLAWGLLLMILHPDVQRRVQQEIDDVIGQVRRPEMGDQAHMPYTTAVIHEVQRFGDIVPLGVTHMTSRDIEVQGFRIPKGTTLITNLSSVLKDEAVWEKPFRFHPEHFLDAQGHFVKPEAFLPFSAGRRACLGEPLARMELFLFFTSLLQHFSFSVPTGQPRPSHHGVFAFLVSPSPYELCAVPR
Sequence of Cytochrome P450 1A2 (Homo sapiens) (P05177 whole entry, looked up): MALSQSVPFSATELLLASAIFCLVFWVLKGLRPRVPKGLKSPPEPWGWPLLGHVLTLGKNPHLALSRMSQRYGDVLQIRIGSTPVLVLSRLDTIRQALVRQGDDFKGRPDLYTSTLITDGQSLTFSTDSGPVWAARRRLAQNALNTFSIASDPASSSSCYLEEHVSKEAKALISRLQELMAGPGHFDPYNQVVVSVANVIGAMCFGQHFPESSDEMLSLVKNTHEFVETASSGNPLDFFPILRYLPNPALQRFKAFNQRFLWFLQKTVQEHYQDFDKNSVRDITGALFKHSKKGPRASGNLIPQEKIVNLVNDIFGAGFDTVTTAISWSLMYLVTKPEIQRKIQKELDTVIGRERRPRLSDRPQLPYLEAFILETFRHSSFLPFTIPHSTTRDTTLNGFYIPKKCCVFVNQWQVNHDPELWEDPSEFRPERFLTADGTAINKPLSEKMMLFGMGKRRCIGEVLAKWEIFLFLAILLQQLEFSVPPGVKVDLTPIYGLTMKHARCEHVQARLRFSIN

Consider `COc1ccc([C@@H]2OC[C@]3(COC(C)=O)[C@H](C)C=C(C)[C@@H]2[C@H]3C)cc1`, for which the Potency was 15.8 µM (active) in [1], over 46 µM in experiment [2], over 46 µM in [3] and 6.31 µM (active) in experiment [5]. In addition, the Potency result in experiment [4] was “inactive”.

With `C=C1CC[C@H]2C(C)(C)[C@H](O)CC[C@]2(C)[C@@H]1COc1ccc2ccc(=O)oc2c1`, the Potency was 31.6 µM (active) in experiment [1]; over 46 µM in [2]; over 46 µM in [3]; 3.98 µM (active) in [7]; 6.31 µM (active) in [5]. For the same molecule, the Potency entry in experiment [6] and in experiment [4] was “inactive” in each case.

On to `O=c1cc(-c2ccccc2)oc2cc(O[C@H]3O[C@H](CO)[C@@H](O)[C@H](O)[C@@H]3O)c(O)c(O)c12`, for which the Potency entry in [1], in [7], in experiment [4] and in [5] was “inactive” each time. The Potency in [2] and in [3] was over 46 µM each time.

Turning to `C=C(CO)[C@H]1Cc2c(ccc3c(=O)c4c(oc23)COc2cc(OC)c(OC)cc2-4)O1`, the Potency result in experiment [1], in experiment [8], in [7], in experiment [4] and in experiment [5] was “inactive” each time. The Potency in experiment [2] and in [3] was over 46 µM throughout.

With `COc1cc(C(=O)O[C@@H]2CC(C)=CC[C@@]3(C)CC[C@](O)(C(C)C)[C@H]23)ccc1O`, the Potency in experiment [1] is 15.8 µM (active); in [2], over 46 µM; in experiment [3] it was over 46 µM; in experiment [7] it was 15.8 µM (active). The Potency entry in [6] is “inactive”.

Consider `COc1cc2oc(-c3ccccc3)cc(=O)c2cc1OC`, for which the Potency is 0.2 µM (active) in experiment [1], over 46 µM in experiment [2], over 46 µM in [3] and 15.8 µM (active) in experiment [9]. The Potency entry in experiment [8], in [7], in [10] and in [4] was “inactive” in each case. In addition, in [11], the molecule was classed as inactive.

With `O=c1c(O)c(-c2ccc(O)c(O)c2)oc2ccccc12`, the figures for the Potency in experiment [1], in experiment [2] and in [3] were 0.251 µM (active), over 46 µM and over 46 µM, respectively. The Potency entry in experiment [10] is “inactive”.

For `C=C1CC[C@@H]2O[C@]2(C)CC[C@@H]2[C@H]1CC2(C)C`, the Potency is 15.8 µM (active) in experiment [1], over 46 µM in [2], over 46 µM in experiment [3] and 25.1 µM (active) in experiment [7]. Also, the Potency result in experiment [6] and in experiment [4] was “inactive” throughout.

As to `CC(C)=CCC/C(C)=C/COc1c2ccoc2cc2oc(=O)ccc12`, the Potency is 0.316 µM (active) in experiment [1]; over 46 µM in experiment [2]; over 46 µM in experiment [3]; 0.0316 µM (active) in experiment [7]; 0.0631 µM (active) in [4]; 0.01 µM (active) in [5].

Regarding `CC1(C)CC[C@]2(C(=O)O)CC[C@]3(C)C(=CC[C@@H]4[C@@]5(C)CC[C@H](O)C(C)(C)[C@@H]5CC[C@@]43C)[C@@H]2C1`, the Potency result in experiment [1], in experiment [6], in experiment [7], in [4] and in experiment [5] was “inactive” in each case. For the same molecule, the Potency in experiment [2] and in [3] was over 46 µM in each case.

For `O=c1c(O)c(-c2ccc(O)c(O)c2)oc2c(OC[C@H]3O[C@@H](O)[C@@H](O)[C@H](O)[C@@H]3O)c(O)cc(O)c12`, the Potency result in experiment [1], in experiment [8], in experiment [4] and in experiment [5] was “inactive” throughout. In addition, the Potency in experiment [2] and in [3] was over 46 µM each time.

For `COc1cccc(-c2oc3ccccc3c(=O)c2O)c1`, the Potency in experiment [1] was 0.2 µM (active); in experiment [2] it was over 46 µM; in experiment [3] it was over 46 µM; in experiment [7] it was 12.6 µM (active); in [9], 12.6 µM (active); in experiment [5], 6.31 µM (active). The Potency result in experiment [8] and in experiment [10] was “inactive” in each case. Moreover, the molecule was called inactive in [11].

As to `O=c1c(O)c(-c2cccc(O)c2)oc2ccccc12`, the Potency in [1] was 0.501 µM (active); in experiment [2] it was over 46 µM; in experiment [3], over 46 µM; in experiment [7] it was 15.8 µM (active); in experiment [9] it was 15.8 µM (active); in experiment [5], 25.1 µM (active). Besides, in experiment [10], the Potency result is “inactive”. The molecule was classed as inactive in [11].

Take `CC(=O)c1c(O)c(C)c(O)c2c1OC1=CC(=O)[C@H](C(C)=O)C(=O)[C@]12C`: the Potency was 3.16 µM (active) in [1], over 46 µM in experiment [2] and over 46 µM in experiment [3]. Besides, the Potency entry in experiment [8], in experiment [4] and in [5] was “inactive” throughout.

For the molecule `COc1ccc2c(=O)cc(-c3ccc(O)cc3)oc2c1`, the Potency in [1] was 0.0794 µM (active); in experiment [2], over 46 µM; in [7], 6.31 µM (active); in experiment [9] it was 3.16 µM (active); in [5], 7.94 µM (active). In addition, the Potency result in experiment [6], in experiment [8] and in [10] was “inactive” in each case. In addition, the molecule was called inactive in [11].
